Reference: PubChem BioAssay (Tox21)
Inconclusive results are not listed. A call without a number means that no potency is given here. A number with no mark means an inactive call. Active and inactive are the calls of the source. Unless noted, calls follow the shape of the dose curve; as a rule, active = well fitted curve in the direction sought with a large enough effect in the repeat runs; inconclusive = weak or mixed curves; inactive = no such curve, though single readings can be large; an effect the other way counts as inactive or inconclusive.

Columns and labels:
[1] = qHTS assay to identify aromatase inhibitors - cell viability counter screen (AID 743084);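 also: cells stimulated with testosterone during compound exposure; nearly all actives have a fitted effect of over 55% in size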
[2] = target: Aryl hydrocarbon receptor (Homo sapiens) (UniProt P35869); assay: qHTS assay to identify small molecule that activate the aryl hydrocarbon receptor (AhR) signaling pathway (AID 743085);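 also: HG2L7.5c1 human HepG2 liver cells with stably integrated DRE-driven firefly reporter; series mostly up to about 70 µM; nearly all actives have a fitted effect of over 15% in size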
In short: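 AhR agonist activity is inferred from enhanced light output of a DRE-controlled firefly luciferase reporter in HepG2 cells, measured with ONE-Glo following 24 h treatment at 37C.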

[3] = qHTS assay to identify small molecule that activate the aryl hydrocarbon receptor (AhR) signaling pathway - cell viability counter screen (AID 743086);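 also: HepG2 liver cells carrying the AhR DRE luciferase reporter; series mostly up to about 70 µM; nearly all actives have a fitted effect of over 45% in size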
In short: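 Cytotoxicity counter screen: CellTiter-Fluor signal (30 min, 37 C) in 4000 HepG2 cells/well carrying the DRE-luciferase reporter, following 24 h compound exposure at 37 C.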

[4] = target: Peroxisome proliferator-activated receptor gamma (Homo sapiens) (UniProt P37231); assay: qHTS assay to identify small molecule agonists of the peroxisome proliferator-activated receptor gamma (PPARg) signaling pathway (AID 743094; active = well fitted activation curve with a large enough effect in the signal ratio in the repeat runs, not every such curve was filed as active; the % refers to the signal ratio)
In short: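 Quantitative HTS agonist mode: stable HEK293H line with UAS-beta-lactamase reporter under PPARg control, 17 h compound exposure at 37C, fluorescence after 1 h FRET substrate loading at room temperature.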

[5] = target: Peroxisome proliferator-activated receptor gamma (Homo sapiens) (UniProt P37231); assay: qHTS assay to identify small molecule antagonists of the peroxisome proliferator-activated receptor gamma (PPARg) signaling pathway (AID 743191; calls by dose curve; also: series mostly up to about 63 µM; nearly all actives have a fitted effect of over 30% in size)
In short: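 Beta-lactamase reporter under UAS control in HEK293H PPARg-bla cells; compound treatment 17 h at 37C. Read-out: fluorescence intensity after 1 h room-temperature incubation with LiveBLAzer B/G FRET substrate.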

[6] = qHTS assay to identify small molecule antagonists of the peroxisome proliferator-activated receptor gamma (PPARg) signaling pathway - cell viability counter screen (AID 743194); also: nearly all actives have a fitted effect of over 55% in size
In short: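 Viability was measured as CellTiter-Glo luminescence in GeneBLAzer PPARg UAS-bla HEK293H cells. These cells had been exposed 17 h at 37 C to compounds together with rosiglitazone at 50 nM final, with the beta-lactamase readout taken in the same wells.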

[7] = qHTS assay for small molecule agonists of the antioxidant response element (ARE) signaling pathway (AID 743202; active = well fitted activation curve with a large enough effect in the signal ratio in the repeat runs, not every such curve was filed as active; the % refers to the signal ratio; also: potency is read from the fitted curve at half-maximal effect)
In short: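 An ARE-responsive beta-lactamase gene stably integrated in HepG2 cells serves as reporter. After 5 h plating and 16 h compound incubation at 37 C, fluorescence of the B/G FRET substrate was measured.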

[8] = qHTS assay for small molecule agonists of the antioxidant response element (ARE) signaling pathway - cell viability counter screen (AID 743203; calls by dose curve; also: nearly all actives have a fitted effect of over 55% in size)
In short: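 Seeded at 2,000 cells/well, ARE-bla HepG2 cells were incubated 5 hrs before compound addition. After 16 hrs of treatment at 37C with 5% CO2, CellTiter-Glo reagent was added and luminescence read 30 min later.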

[9] = qHTS assay for small molecule activators of the heat shock response signaling pathway - cell viability counter screen (AID 743209); also: nearly all actives have a fitted effect of over 50% in size
In short: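 First, HSE-bla HeLa cells were seeded at 1500 cells/well and kept overnight at 37 C. Next, compounds were pinned in and incubated 5 h. After the FRET substrate step, CellTiter-Glo was added and luminescence read 30 min later.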

[10] = qHTS assay for small molecule activators of the heat shock response signaling pathway (AID 743210; active = well fitted activation curve with a large enough effect in the signal ratio in the repeat runs, with a control signal flat, not every such curve was filed as active; the % refers to the signal ratio;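 also: HeLa cells with beta-lactamase reporter driven by heat shock elements; series mostly up to about 63 µM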)
In short: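 In HSE-bla HeLa cells, 5 h compound incubation (37 C) precedes addition of LiveBLAzer B/G substrate; after 2.5 h at room temperature, fluorescence intensity indicates reporter induction.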

[11] = qHTS assay to identify small molecule agonists of the peroxisome proliferator-activated receptor delta (PPARd) signaling pathway - cell viability counter screen (AID 743211); also: nearly all actives have a fitted effect of over 55% in size
In short: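 qHTS cell viability: PPARd-bla HEK293H; 17 h cpd, 37C; CellTiter-Glo, luminescence at 30 min RT.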

[12] = target: Peroxisome proliferator-activated receptor delta (Homo sapiens) (UniProt Q03181); assay: qHTS assay to identify small molecule antagonists of the peroxisome proliferator-activated receptor delta (PPARd) signaling pathway (AID 743215; active = well fitted inhibition curve with a large enough effect in the signal ratio in the repeat runs, not every such curve was filed as active; the % refers to the signal ratio;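 also: cells stimulated with agonist L165041 at 300 nM final during compound exposure; series mostly up to about 62 µM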)
In short: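 Inhibition of L165041-driven (300 nM final) PPARd signaling is scored in HEK293H UAS-bla cells. Exposure lasts 17 h at 37 C; beta-lactamase activity is then read by FRET substrate fluorescence after 2 h at room temperature.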

[13] = target: Bile acid receptor (Homo sapiens) (UniProt Q96RI1); assay: qHTS assay to identify small molecule antagonists of the farnesoid-X-receptor (FXR) signaling pathway (AID 743217; active = well fitted inhibition curve with a large enough effect in the signal ratio in the repeat runs, not every such curve was filed as active; the % refers to the signal ratio)
In short: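 Antagonist mode against 50 uM (final) chenodeoxycholic acid stimulation in FXR-bla HEK 293T cells, 16 h at 37 °C. Inhibition detected as reduced beta-lactamase activity via LiveBLAzer B/G FRET fluorescence after 2 h at room temperature.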

[14] = target: Bile acid receptor (Homo sapiens) (UniProt Q96RI1); assay: qHTS assay to identify small molecule agonists of the farnesoid-X-receptor (FXR) signaling pathway (AID 743220; active = well fitted activation curve with a large enough effect in the signal ratio in the repeat runs, not every such curve was filed as active; the % refers to the signal ratio)
In short: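 Beta-lactamase reporter under UAS control in GeneBLAzer FXR HEK 293T cells (5000/well) measured with LiveBLAzer FRET substrate after 2 h at room temperature. Compound exposure lasted 16 h at 37C.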

[15] = qHTS assay to identify small molecule antagonists of the farnesoid-X-receptor (FXR) signaling pathway - cell viability counter screen (AID 743221; active = well fitted cell-killing curve with a large enough effect in the repeat runs, not every such curve was filed as active; also: nearly all actives have a fitted effect of over 50% in size)
In short: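 After a 5 h settling period, FXR-bla HEK 293T cells receive compound and chenodeoxycholic acid (50 uM final) and incubate 16 h at 37 C; CellTiter-Glo luminescence, read after 30 min at room temperature, reports cell viability.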

[16] = target: Vitamin D3 receptor (Homo sapiens) (UniProt P11473); assay: qHTS assay to identify small molecule agonists of the vitamin D receptor (VDR) signaling pathway (AID 743222; calls by dose curve)
In short: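 Quantitative HTS agonist-mode screen: compounds in DMSO were pin-transferred onto VDR-bla cells and incubated 16 h at 37C, 5% CO2. Reporter activity was detected with LiveBLAzer B/G FRET substrate after 2 h at room temperature.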

[17] = qHTS assay to identify small molecule antagonists of the peroxisome proliferator-activated receptor delta (PPARd) signaling pathway - cell viability counter screen (AID 743213); also: nearly all actives have a fitted effect of over 50% in size
In short: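 Viability counter-screen, qHTS format: PPARd-bla HEK293H, L165041 300 nM final, 17 h compound exposure at 37 C, CellTiter-Glo luminescence after 30 min RT.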

[18] = qHTS assay to identify small molecule agonists of the farnesoid-X-receptor (FXR) signaling pathway - cell viability counter screen (AID 743218); also: nearly all actives have a fitted effect of over 45% in size
In short: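 Cytotoxicity counter-screen run in parallel, same wells: FXR-UAS-bla HEK 293T cells dosed 16 h at 37 C, viability read by CellTiter-Glo luminescence after 30 min at room temperature.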

[19] = target: Vitamin D3 receptor (Homo sapiens) (UniProt P11473); assay: qHTS assay to identify small molecule antagonists of the vitamin D receptor (VDR) signaling pathway (AID 743223; active = well fitted inhibition curve with a large enough effect in the signal ratio in the repeat runs, not every such curve was filed as active; the % refers to the signal ratio)
In short: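 Reporter line VDR-bla; stimulus 1alpha,25-(OH)2 vitamin D3, 3 nM final; compound co-addition, 16 h 37C/5% CO2; LiveBLAzer B/G substrate 2 h RT; fluorescence intensity.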

[20] = target: Peroxisome proliferator-activated receptor delta (Homo sapiens) (UniProt Q03181); assay: qHTS assay to identify small molecule agonists of the peroxisome proliferator-activated receptor delta (PPARd) signaling pathway (AID 743212; calls by dose curve)
In short: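 HEK293H UAS-bla reporter cells, human PPARd system; compounds delivered in DMSO after 5 h plating, then at 37 C. Beta-lactamase FRET read, 2 h RT substrate step.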

Peroxisome proliferator-activated receptor delta (Homo sapiens), sequence (Q03181 whole entry, looked up): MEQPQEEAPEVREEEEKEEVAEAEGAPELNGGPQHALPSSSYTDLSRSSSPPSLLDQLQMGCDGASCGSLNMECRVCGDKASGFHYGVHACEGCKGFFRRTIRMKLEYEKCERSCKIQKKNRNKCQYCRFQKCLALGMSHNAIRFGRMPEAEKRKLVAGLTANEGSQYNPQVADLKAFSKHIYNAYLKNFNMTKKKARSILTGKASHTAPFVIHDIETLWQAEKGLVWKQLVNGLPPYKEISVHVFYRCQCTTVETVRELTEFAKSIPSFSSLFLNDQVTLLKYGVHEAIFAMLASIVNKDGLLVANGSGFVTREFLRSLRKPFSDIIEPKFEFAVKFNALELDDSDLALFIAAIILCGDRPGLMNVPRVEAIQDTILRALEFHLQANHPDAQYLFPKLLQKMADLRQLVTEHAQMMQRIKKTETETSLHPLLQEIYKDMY
Vitamin D3 receptor (Homo sapiens), sequence (P11473 whole entry, looked up): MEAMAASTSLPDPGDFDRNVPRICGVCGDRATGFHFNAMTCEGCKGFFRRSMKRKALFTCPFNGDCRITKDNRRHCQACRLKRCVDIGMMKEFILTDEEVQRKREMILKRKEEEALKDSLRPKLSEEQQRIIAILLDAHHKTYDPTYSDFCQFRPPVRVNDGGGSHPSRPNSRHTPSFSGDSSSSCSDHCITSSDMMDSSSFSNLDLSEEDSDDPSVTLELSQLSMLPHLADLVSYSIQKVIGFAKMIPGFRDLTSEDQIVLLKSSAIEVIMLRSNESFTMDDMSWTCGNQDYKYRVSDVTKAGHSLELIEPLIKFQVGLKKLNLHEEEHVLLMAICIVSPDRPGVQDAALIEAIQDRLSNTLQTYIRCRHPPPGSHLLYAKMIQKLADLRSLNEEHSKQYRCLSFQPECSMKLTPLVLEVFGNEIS
Bile acid receptor (Homo sapiens), sequence (Q96RI1 whole entry, looked up): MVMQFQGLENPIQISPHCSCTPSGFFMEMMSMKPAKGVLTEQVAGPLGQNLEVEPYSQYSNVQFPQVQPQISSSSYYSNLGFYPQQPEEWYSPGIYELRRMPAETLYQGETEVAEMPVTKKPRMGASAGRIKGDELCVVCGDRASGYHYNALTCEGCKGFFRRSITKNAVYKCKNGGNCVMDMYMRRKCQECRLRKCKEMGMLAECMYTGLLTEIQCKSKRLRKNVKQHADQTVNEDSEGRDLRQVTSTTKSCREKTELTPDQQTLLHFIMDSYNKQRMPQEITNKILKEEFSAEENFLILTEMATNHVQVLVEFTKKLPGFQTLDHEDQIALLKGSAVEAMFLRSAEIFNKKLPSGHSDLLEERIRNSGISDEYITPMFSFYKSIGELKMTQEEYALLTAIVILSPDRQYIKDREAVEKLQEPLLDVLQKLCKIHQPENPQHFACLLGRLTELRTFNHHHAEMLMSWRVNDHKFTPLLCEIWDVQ
Peroxisome proliferator-activated receptor gamma (Homo sapiens), sequence (P37231 whole entry, looked up): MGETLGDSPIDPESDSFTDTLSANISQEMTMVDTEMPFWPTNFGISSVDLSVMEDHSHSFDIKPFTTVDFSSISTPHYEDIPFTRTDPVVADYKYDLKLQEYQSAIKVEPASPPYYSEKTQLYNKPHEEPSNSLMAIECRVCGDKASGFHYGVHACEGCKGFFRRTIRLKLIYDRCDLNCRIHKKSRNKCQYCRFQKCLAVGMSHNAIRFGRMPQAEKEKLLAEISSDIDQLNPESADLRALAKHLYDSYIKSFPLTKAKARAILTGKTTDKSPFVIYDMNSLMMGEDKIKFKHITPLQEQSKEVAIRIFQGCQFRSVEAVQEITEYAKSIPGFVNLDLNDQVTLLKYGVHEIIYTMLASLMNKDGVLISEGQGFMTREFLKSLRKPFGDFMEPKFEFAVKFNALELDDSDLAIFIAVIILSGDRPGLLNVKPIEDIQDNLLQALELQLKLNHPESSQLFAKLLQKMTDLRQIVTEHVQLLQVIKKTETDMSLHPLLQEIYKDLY
Aryl hydrocarbon receptor (Homo sapiens), sequence (P35869 whole entry, looked up): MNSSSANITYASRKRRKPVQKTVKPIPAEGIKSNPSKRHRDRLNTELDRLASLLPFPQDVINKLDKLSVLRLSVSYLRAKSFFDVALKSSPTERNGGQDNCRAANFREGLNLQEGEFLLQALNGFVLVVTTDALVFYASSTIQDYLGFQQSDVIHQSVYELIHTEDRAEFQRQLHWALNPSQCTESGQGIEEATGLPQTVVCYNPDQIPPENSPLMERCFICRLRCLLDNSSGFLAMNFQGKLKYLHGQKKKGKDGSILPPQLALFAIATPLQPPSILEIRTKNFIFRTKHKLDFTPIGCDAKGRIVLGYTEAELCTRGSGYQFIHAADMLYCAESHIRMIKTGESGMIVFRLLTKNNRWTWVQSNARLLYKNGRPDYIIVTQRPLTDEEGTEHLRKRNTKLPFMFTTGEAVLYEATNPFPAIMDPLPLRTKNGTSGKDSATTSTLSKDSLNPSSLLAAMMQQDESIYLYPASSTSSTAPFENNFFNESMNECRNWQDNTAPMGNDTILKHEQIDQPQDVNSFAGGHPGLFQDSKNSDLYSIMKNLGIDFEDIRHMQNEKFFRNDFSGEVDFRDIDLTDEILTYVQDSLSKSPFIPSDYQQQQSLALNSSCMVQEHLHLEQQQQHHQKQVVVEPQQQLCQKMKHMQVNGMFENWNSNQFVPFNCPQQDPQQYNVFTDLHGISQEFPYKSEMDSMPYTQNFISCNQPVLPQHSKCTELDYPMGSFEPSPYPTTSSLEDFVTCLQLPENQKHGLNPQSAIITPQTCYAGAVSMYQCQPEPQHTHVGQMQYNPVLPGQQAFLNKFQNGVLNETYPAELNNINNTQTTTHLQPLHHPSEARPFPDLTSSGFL

SMILES | outcome [1] | Potency [2] | outcome [3] | outcome [4] | outcome [5] | outcome [6] | Potency [7] | outcome [8] | Potency [9] | outcome [10] | outcome [11] | outcome [12] | outcome [13] | outcome [14] | outcome [15] | outcome [16] | outcome [17] | outcome [18] | outcome [19] | outcome [20]
CC(=O)Oc1ccc(C(C)=O)cc1 | inactive | inactive | inactive | inactive | inactive | inactive | inactive | inactive | inactive | inactive | inactive | inactive | inactive | inactive | inactive | inactive |  |  |  | 
CCOC(=O)CC(C(C)=O)C(C)=O | inactive | inactive | inactive | inactive | inactive | inactive | inactive | inactive | inactive | inactive | inactive | inactive |  |  | inactive | inactive | inactive | inactive | inactive | 
CCCCC(CC)COC(=O)CC#N (stereo not drawn) | inactive | inactive | inactive | inactive | inactive | inactive | inactive | inactive | inactive | inactive | inactive |  |  | inactive |  | inactive | inactive | inactive | inactive | 
Nc1ccc(C(=O)NCC(=O)O)cc1 | inactive | inactive | inactive | inactive | inactive | inactive | inactive | inactive | inactive | inactive | inactive | inactive |  |  | inactive | inactive | inactive | inactive | inactive | inactive
CC(C)(C)c1ccc(N)cc1 | inactive | inactive | inactive | inactive | inactive | inactive | inactive | inactive | inactive | inactive | inactive | inactive |  |  | inactive | inactive | inactive |  |  | inactive
CCCCN(CCCC)CCCCCCN(CCCC)CCCC | inactive | inactive | inactive | inactive | inactive | inactive | inactive | inactive | inactive | inactive | inactive | inactive |  |  |  | inactive | inactive | inactive |  | inactive
CCCCCCCCCCCCCCCC(=O)OC | inactive | inactive | inactive | inactive | inactive | inactive | inactive | inactive | inactive | inactive | inactive | inactive | inactive | inactive | inactive | inactive | inactive | inactive | inactive | 
CC(C)=CCC/C(C)=C\C#N | inactive | inactive | inactive | inactive | inactive | inactive | inactive | inactive | inactive | inactive | inactive |  |  |  | inactive | inactive | inactive | inactive | inactive | 
CCCCCCCCC1CO1 (stereo not drawn) | inactive | inactive | inactive | inactive | inactive | inactive | inactive | inactive | inactive | inactive | inactive | inactive | inactive | inactive | inactive | inactive | inactive | inactive | inactive | inactive
C=C(C)C(=O)OCCCC | inactive | inactive | inactive | inactive | inactive | inactive | inactive | inactive | inactive | inactive | inactive | inactive |  |  | inactive |  | inactive | inactive |  | inactive
CN1C(CCl)Nc2cc(Cl)c(S(N)(=O)=O)cc2S1(=O)=O (stereo not drawn) | inactive | inactive | inactive | inactive | inactive | inactive | 26.6 µM (active) | inactive | inactive | inactive | inactive | inactive |  |  | inactive | inactive | inactive | inactive | inactive | inactive
N=C(N)S(=O)O | inactive | inactive | inactive | inactive | inactive | inactive | inactive | inactive | inactive | inactive | inactive |  |  |  | inactive | inactive | inactive | inactive | inactive | 
CSC(=O)c1cccc2nnsc12 | inactive | inactive | inactive | inactive | inactive | inactive | inactive | inactive | inactive | inactive | inactive | inactive |  |  | inactive | inactive |  |  | inactive | inactive
Cc1ccc(S(=O)(=O)NC(=O)NN2CC3CCCC3C2)cc1 (stereo not drawn) | inactive | inactive | inactive | inactive | inactive | inactive | inactive | inactive | inactive | inactive | inactive | inactive |  |  | inactive | inactive | inactive | inactive | inactive | inactive
OCCC(F)(F)C(F)(F)C(F)(F)C(F)(F)C(F)(F)C(F)(F)F | inactive | inactive | inactive | inactive | inactive | inactive | inactive | inactive | inactive | inactive | inactive | inactive | inactive |  | inactive |  | inactive | inactive |  | inactive
O=S(=O)(O)c1ccc(Cl)cc1 | inactive | inactive | inactive | inactive | inactive | inactive | inactive | inactive | inactive | inactive | inactive | inactive | inactive | inactive |  | inactive | inactive | inactive | inactive | 
